Casp6 inh – human caspase-6 inhibitors, primary screen, biochemical, VEID-R110 fluorescence, single point, set 2 | hit rate 0.53% among 350,000 | AID 686996, 2013 | purified caspase-6, Z-VEID-R110 cleavage fluorescence | inhibition, % at 12.5 µM | P55212;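 active = mean inhibition across replicates at least about 35%, with every replicate also reaching that limit, limit read from the data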;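 also: 0% = median of neutral control wells and 100% = no fluorescence left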
FGF22 binding – binders of human FGF22 protein, primary screen, FGF22 synaptogenesis inhibitor project, biophysical, thermal shift, single point. activity (Tm shift, normalised), % at 9.99 µM. hit rate 1.5% among 340,000. recombinant FGF22 thermal shift, SYPRO orange fluorescence; percent of sucrose octasulfate shift, DMSO zero. AID 651658, 2012;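 active = mean Tm shift, scaled 0 neutral to 100 positive control, at about 1.3% or above, every replicate too, limit read from the data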
Target sequence (Q9HCT0 whole entry, looked up): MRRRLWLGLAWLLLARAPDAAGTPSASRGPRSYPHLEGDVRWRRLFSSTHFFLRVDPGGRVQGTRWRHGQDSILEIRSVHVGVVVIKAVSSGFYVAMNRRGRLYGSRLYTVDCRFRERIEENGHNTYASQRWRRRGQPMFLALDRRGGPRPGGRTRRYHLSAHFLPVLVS
ERAP1 inh – human ERAP1 aminopeptidase inhibitors, primary screen, biochemical, single point, plate reader; AID 652197, 2013; recombinant ERAP1, Leu-AMC fluorescence, 60 min; inhibition, % at 10.7 µM; hit rate 0.15% among 340,000; Endoplasmic reticulum aminopeptidase 1 (Homo sapiens), Q9NZ08;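 active = mean replicate inhibition of at least 30%, or all replicates individually reaching that 30% level; inactive = mean below 30% and not every replicate reaching it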;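 also: 0% = neutral control wells and 100% = L-leucinethiol positive control wells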
SIRT5 block – SIRT5 desuccinylase inhibitors, primary screen, biochemical, fluorescence imaging, single point, set 5; NAD-dependent protein deacylase sirtuin-5, mitochondrial (Homo sapiens), Q9NXA8; Purified SirT5, succinyl-peptide AMC, trypsin-coupled fluorescence; inhibition, % at 15 µM; hit rate 1.1% among 330,000; in the data active = inhibition above about 15%
Target sequence (Q9NXA8 whole entry, looked up): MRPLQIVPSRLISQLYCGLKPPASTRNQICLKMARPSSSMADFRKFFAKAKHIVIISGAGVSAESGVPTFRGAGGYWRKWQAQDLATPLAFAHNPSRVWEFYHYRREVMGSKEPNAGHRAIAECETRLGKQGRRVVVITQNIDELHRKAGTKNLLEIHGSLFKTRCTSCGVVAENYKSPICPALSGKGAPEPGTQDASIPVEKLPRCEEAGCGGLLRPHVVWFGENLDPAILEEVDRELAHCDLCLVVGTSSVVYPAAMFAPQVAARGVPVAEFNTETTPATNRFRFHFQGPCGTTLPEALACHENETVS
An asterisk follows results filed as active; / = not tested or not shown. Most compounds without a hit are left out; they make up all but 3.1% or so of the library.

SMILES | Casp6 inh | FGF22 binding | ERAP1 inh | SIRT5 block
COc1cc(/C=C2\SC(=S)N(CC(=O)NC(C)(C)C)C2=O)cc(OC)c1OC | -2 | 43* | 0 | 1
O=C(C[C@H]1CC[C@H]2NC[C@H](O)COC[C@@H]2O1)NCCN1CCCCC1 | -7 | -1 | 0 | 9
CCOC(=O)C1C(c2cccs2)NC(=O)NC1(O)C(F)(F)F (stereo not given) | -3 | 0 | -1 | 17*
CCOc1ccc(/C=C2\SC(=S)N(C(C(=O)O)c3ccccc3)C2=O)cc1OC (stereo not given) | 6 | 0 | 11 | 9
CCN(CCn1cccn1)C(=O)CC1C(=O)NCCN1Cc1cc(OC)cc(OC)c1 (stereo not given) | 1 | 44* | -6 | 1
Cc1cc(N(C)C)ccc1[N+](=O)[O-] | 4 | 0 | 2 | -2
O=C(C[C@H]1CC[C@@H](NS(=O)(=O)c2ccc(F)cc2)[C@@H](CO)O1)N1CCC(Cc2ccccc2)CC1 | -1 | 0 | 0 | -1
C=CCNC(=S)Nc1ccc(Br)cc1F | 19 | 0 | 5 | -2
C[C@@H]1CN([C@@H](C)CO)C(=O)c2cccc(NC(=O)c3ccncc3)c2O[C@H]1CN(C)Cc1ccccc1 | / | 0 | 0 | 23*
Cc1cccc(NC(=O)CN2C(=O)N/C(=C/c3ccc(-c4cccc(C(=O)O)c4C)o3)C2=O)c1 | 13 | 43* | -18 | 0
Cc1ccc(S(=O)(=O)N[C@@H]2CC[C@@H](CC(=O)N3CCN(c4ccccc4)CC3)O[C@H]2CO)cc1 | 0 | 0 | -2 | 2
O=C(NCc1ccccc1Cl)c1cc(=O)[nH]c2ccccc12 | 4 | 0 | 48* | 0
O=C1CSC(=S)N1c1ccc(F)c(Cl)c1 | / | 0 | 4 | 1
Cc1ccc(-c2ccc([C@@H]3[C@@H](CO)N4CCCCN(C(=O)Nc5cccc(F)c5)C[C@@H]34)cc2)cc1 | 2 | -1 | -1 | 18*
CC(/C=C1\SC(=S)N(CC(=O)O)C1=O)=C\c1ccccc1 | -2 | 0 | 0 | 1
Cc1ccc(S(=O)(=O)N(C)C[C@@H]2OCCCC[C@@H](C)Oc3ccc(NS(=O)(=O)c4ccc(Cl)cc4)cc3C(=O)N([C@@H](C)CO)C[C@H]2C)cc1 | 4 | 0 | 2 | 25*
Cc1cc(C)c(S(N)(=O)=O)c(C)c1N(C)S(=O)(=O)c1ccccc1 | 0 | 0 | 0 | 1
Cc1ccc(S(=O)(=O)N2CCCCC2)cc1NC(=O)CSc1nncn1-c1ccccc1 | -6 | 43* | 0 | -2
Clc1cccc(Cc2c(-c3ccco3)nc3ccc(Cl)cn23)c1 | 9 | 1.7* | / | -1
CC(OC(=O)c1n[nH]c2ccccc12)C(=O)Nc1ccccc1[N+](=O)[O-] (stereo not given) | 36* | 0 | 1 | -15
COc1ccccc1CNC(=O)C[C@H]1CC[C@H]2[C@@H](COC[C@H](O)CN2C(=O)Nc2ccc(Cl)cc2)O1 | -2 | 0 | 0 | -1
Cc1ccc(S(=O)(=O)Nc2ccc3c(c2)C(=O)N([C@@H](C)CO)C[C@@H](C)[C@H](CN(C)Cc2ccc(C(F)(F)F)cc2)OCCCC[C@@H](C)O3)cc1 | 4 | -1 | 1 | 18*
O=C(Nc1ccc2c(c1)OCO2)N[C@@H]1CC[C@H](CC(=O)N2CCN(c3ccccc3)CC2)O[C@H]1CO | -1 | 0 | 0 | 0
COc1ccc2c3c([nH]c2c1)[C@H](CO)N(Cc1ccccc1Cl)CC31CN(C(C)=O)C1 | / | 0 | 0 | /
CCC(C)Nc1nc2c(C)cccn2c(=O)c1C=Nc1ccc(OC)cc1 (stereo not given) | 41* | 0 | -1 | -3
SMILES | Casp6 inh | FGF22 binding | ERAP1 inh | SIRT5 block
CCCNC(=O)C[C@H]1CC[C@H]2[C@H](COc3ccc(NC(=O)c4cscn4)cc3C(=O)N2C)O1 | -1 | 0 | 4 | 1
C=CCC[C@H](Cc1ccc(F)cc1)C(=O)OC[C@@H](NC(=O)[C@@H](CC=C)CC(=O)N[C@@H](CO)Cc1ccccc1)C(C)(C)C | -1 | 6.2* | -2 | 1
COc1ccc(S(=O)(=O)N(C)C[C@@H]2OCCCC[C@H](C)Oc3ccc(NS(=O)(=O)c4ccc(F)cc4)cc3C(=O)N([C@@H](C)CO)C[C@H]2C)cc1 | 1 | 0 | 0 | 17*
OC[C@H]1[C@H](c2ccc(-c3cccc(F)c3)cc2)[C@H]2CN(CCC(F)(F)F)CCCCN21 | 3 | 0 | 0 | 2
O=C(O)c1ccc(NC(=O)c2cn(-c3ccccc3)nc2-c2ccc(Br)cc2)cc1 | 15 | 1.6* | 6 | 13
CC(=O)N[C@@H]1CC[C@H](CCNC(=O)C2CCCC2)O[C@H]1CO | 0 | 0 | -2 | 3
C#CC(C)(C)NC(=O)c1ccc(-c2ccccc2F)cc1 | 44* | 0 | -2 | -3
O=[N+]([O-])c1ccc(NCc2ccncc2)cc1 | -2 | 0 | 4 | 3
Cc1ccc2nc(-c3ccccc3)c(Cc3cccc(Cl)c3)n2c1 | 0 | 0 | -2 | 22*
O=C(C[C@@H]1C[C@@H]2c3cc(NC(=O)NC4CCCC4)ccc3O[C@@H]2[C@H](CO)O1)NCc1ccc2c(c1)OCO2 | 1 | 0 | 1 | 5
CC(C)(C)c1ccc(C(CC(=O)O)NC(=O)c2ccccc2F)cc1 (stereo not given) | 0 | 43* | 2 | -2
CC(=O)c1cnc2scnn2c1=O | -3 | 43* | -8 | -3
CCN(CCn1cccn1)C(=O)CCc1nnc(CCc2ccccc2OC)o1 | -1 | 44* | -3 | 0
C[C@H](NC(=O)[C@@H]1[C@@H](CO)[C@@H]2Cn3c(ccc(-c4cccnc4)c3=O)[C@@H]2N1C)c1ccccc1 | 0 | 0 | 0 | 0
S=C(NCCc1ccc(Cl)cc1)NC1CC1 | 0 | 44* | 1 | -1
O=C(N/N=C/c1ccc([N+](=O)[O-])o1)c1ccncc1 | 18 | 0 | 4 | 2
C[C@H]1CCCCO[C@H](CN(C)S(=O)(=O)c2ccc(F)cc2)[C@@H](C)CN([C@@H](C)CO)C(=O)c2cc(NC(=O)Cc3ccccc3)ccc2O1 | / | 0 | / | /
CCOc1ccc(NC(=O)Cn2c(=O)n(CC3CCCO3)c(=O)c3ccccc32)cc1 (stereo not given) | 2 | 0 | / | 15*
COCc1cn(CC[C@H]2CC[C@@H](NC(=O)CCN3CCCCC3)[C@@H](CO)O2)nn1 | 0 | 0 | -8 | -1
C[C@@H]1CN([C@@H](C)CO)C(=O)c2cc(-c3ccncc3)cnc2O[C@@H]1CN(C)C(=O)c1ccncc1 | 0 | 0 | 1 | -1
CC(C(=O)NC(C)(C)C)N1C(=O)c2cccc3cccc(c23)C1=O (stereo not given) | 2 | 43* | 4 | -11
C[C@@H]1CN([C@@H](C)CO)C(=O)c2cc(NC(=O)C3CCCCC3)ccc2O[C@@H](C)CCCCO[C@@H]1CN(C)S(=O)(=O)c1ccc(Cl)cc1 | 0 | / | 1 | 18*
